# From paper PMC5540273 (PLoS ONE, 2017)
# Key:
# Conditions in all cases: concentration: 1 μM, replicates: in singlicate; n = 1
# [1] = tested on: SBK1
# [2] = tested on: SGK2
# [3] = tested on: SGK3
# [4] = tested on: SGK
# [5] = tested on: SIK2
# [6] = tested on: SIK
# [7] = tested on: SLK
# [8] = tested on: T1, SNARK
# T1 construct: gene NUAK2
# [9] = tested on: SNRK
# [10] = tested on: SRC
# [11] = tested on: SRMS
# [12] = tested on: SRPK1
# [13] = tested on: SRPK2
# [14] = tested on: SRPK3
# [15] = tested on: STK16
# [16] = tested on: STK33
# [17] = tested on: STK35
# [18] = tested on: STK36
# [19] = tested on: STK39
# [20] = tested on: SYK
# 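Further: KINOMEscan kinase panel screen.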
Structure (SMILES),%Inh [1],%Inh [2],%Inh [3],%Inh [4],%Inh [5],%Inh [6],%Inh [7],%Inh [8],%Inh [9],%Inh [10],%Inh [11],%Inh [12],%Inh [13],%Inh [14],%Inh [15],%Inh [16],%Inh [17],%Inh [18],%Inh [19],%Inh [20]
Nc1nccc2scc(-c3ccc4c(c3)CCN4C(=O)Cc3cc(F)ccc3F)c12 [GSK2587663],11%,0%,0%,0%,0%,0%,13%,0%,8%,0%,0%,8%,0%,0%,11%,0%,0%,0%,6%,22%
Oc1ccc2ncnc(Nc3ccc(OCc4ccccc4)cc3)c2c1 [GI262866],5%,0%,0%,6%,0%,0%,1%,0%,0%,0%,0%,32%,0%,15%,3%,8%,7%,0%,0%,14%
Nc1nc(-c2ccc3c(N)n[nH]c3c2)cc(N2CCCCC2)n1 [GSK2228768],3%,0%,0%,0%,0%,0%,5%,0%,0%,15%,0%,45%,0%,0%,5%,0%,0%,0%,0%,8%
C[C@@H]1CCN(C(=O)CO)C[C@@H]1N(C)c1ncnc2[nH]ccc12,0%,0%,1%,0%,0%,10%,0%,10%,3%,6%,0%,24%,0%,0%,0%,2%,4%,0%,0%,3%
N#Cc1ccc(Oc2ccc(Nc3ncnc4cc[nH]c34)cc2Cl)cc1,27%,34%,28%,31%,37%,0%,7%,24%,38%,3%,0%,0%,0%,0%,36%,27%,27%,10%,15%,13%
Cn1cc(-c2ccc3c(c2)CCN3C(=O)Cc2cccc(C(F)(F)F)c2)c2c(N)ncnc21 [GSK2606414],9%,1%,21%,19%,0%,0%,14%,14%,1%,5%,0%,24%,0%,100%,11%,0%,0%,0%,1%,0%
Nc1n[nH]c2nnc(-c3ccccc3)cc12 [SB-517389],10%,0%,19%,0%,0%,0%,0%,0%,2%,0%,0%,20%,0%,1%,0%,0%,0%,0%,13%,5%
O=C(NCCCN1CCCC1=O)c1cnc(NCc2cc(Cl)ccc2Cl)nc1NC1CCNCC1,0%,0%,0%,0%,0%,7%,14%,0%,0%,0%,0%,21%,0%,4%,0%,0%,0%,0%,0%,8%
CN1c2ccc(-c3ccc(C(=O)NCCO)cc3)cc2-c2[nH]ncc2S1(=O)=O,0%,23%,0%,10%,16%,16%,25%,0%,0%,46%,0%,12%,5%,1%,2%,9%,26%,30%,13%,41%
COC(=O)c1cccc(NC(=O)NCCNc2ccnc(Nc3ccc(F)cc3)n2)c1 [GSK1379883],3%,0%,0%,0%,0%,0%,4%,0%,0%,0%,0%,17%,0%,7%,5%,0%,0%,0%,0%,5%
